Assay outcomes from PubChem.
tim23-1 inh = growth inhibitors of tim23-1 mutant yeast, primary screen, luminescence, uHTS; S. cerevisiae tim23-1 growth, BacTiter-Glo luminescence, 24 h; inhibition, % at 20 µM; 1.3% of 330,000 active;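 active = growth inhibition of the mutant yeast at or above 50%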;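 note: temperature-sensitive mutant grown at 25 °C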
NLRP3 yeast inh = NALP3 inflammasome inhibitors in reconstituted yeast, primary screen, luminescence, uHTS; Yeast reconstituted NLRP3/ASC/caspase-1, beta-gal luminescence, 24 h; inhibition, % at 10 µM; 0.39% of 330,000 active; AID 2825, 2010;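 active = inhibition of 50% or more; inactive = inhibition below 50%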
PfHsp90 yeast 2 = growth inhibition of PfHsp90-expressing yeast, primary screen, antimalarial PfHsp90 inhibitor project, S. cerevisiae, BacTiter-Glo luminescence, single point, set 2. BacTiter-Glo ATP, 48 h; yeast lacking PDR1 and PDR3 efflux regulators. inhibition, % at 9.4 µM. 0.32% of 310,000 active. AID 504621, 2011;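 active = every replicate shows inhibition above about 80%, whatever the replicate mean, limit read from the data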
TIM10 inh = growth inhibitors of isogenic TIM10 control yeast, primary screen, counter-screen for tim10-1 yeast inhibitor project, luminescence, uHTS; S. cerevisiae TIM10 strain growth, BacTiter-Glo luminescence, 24 h; 1.4% of 330,000 active; AID 463195, 2010; inhibition, % at 10 µM;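 active = inhibition of 40% or more at the single tested concentration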;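 note: wild-type TIM10 isogenic control strain grown at permissive 25 °C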
tim10-1 inh = growth inhibitors of tim10-1 mutant yeast, primary screen, luminescence, uHTS; S. cerevisiae tim10-1 ts strain growth, BacTiter-Glo, 24 h; inhibition, % at 20 µM; 2.2% of 330,000 active;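 active = inhibition of at least 40%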;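 note: mutant grown at 25 °C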
SKKanGAS inh = S. pyogenes SKKanGAS growth inhibitors in kanamycin, primary screen, streptokinase expression inhibitor project, SKKanGAS strain, BacTiter-Glo luminescence; 6 h; inhibition, % at 7.5 µM; 1.3% of 300,000 active;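 active = mean replicate score, as percent of positive control median, at least 50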;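 note: strain carries kanamycin resistance gene driven by streptokinase promoter and grows in 40 µg/ml kanamycin; loss of luminescence reflects streptokinase promoter inhibition or plain growth inhibition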
tim10-1 conf = growth inhibitors of tim10-1 mutant yeast, confirmation, single concentration, luminescence, S. cerevisiae. shares compounds with tim10-1 inh. S. cerevisiae tim10-1 ts strain growth, BacTiter-Glo, 24 h. inhibition, % at 20 µM. 56% of 7,400 active;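 active = inhibition of yeast growth at or above a set limit in either of two repeat tests at 20 µM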;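 note: tim10-1 mutant grown at permissive 25 °C to find synthetic lethal compounds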
Hits are given with their value; i = inactive; nt = no result given. Hits are enriched below; roughly 4.6% of the tested compounds scored in any of these assays.

SMILES	tim23-1 inh	NLRP3 yeast inh	PfHsp90 yeast 2	TIM10 inh	tim10-1 inh	SKKanGAS inh	tim10-1 conf
COc1cccc(CNC(=O)c2ccc(NC(=O)C3=CSCCO3)cc2)c1	i	i	i	i	44.6	i	i
C=CCSc1nc(O)c(CC)c(=O)n1C(C)CC (configuration not stated)	i	i	nt	i	i	i	nt
Cc1nn(Cc2ccc(Cl)cc2Cl)c(C)c1NC(=O)c1nn(C)cc1Cl	i	i	i	i	44	i	38
CCOc1ccc(NC(=O)CSCc2cnn(-c3ccccc3)c2-n2cccc2)cc1	i	i	i	i	44	i	30
Cc1ccc(C(C)NC(=O)C2CCCC2)c(C)c1 (configuration not stated)	i	i	i	i	i	i	nt
CCOC(=O)N/N=C\C=C\c1ccc2c(c1)OCO2	i	i	i	i	i	i	nt
Cc1ccc(CC(=O)Nc2nc3ccccc3s2)cc1	i	i	i	i	44.0	i	i
Cc1nnsc1C(=O)N/N=C/c1ccccc1	i	i	i	i	i	i	nt
CCn1nc(C(=O)NCc2nnc3ccccn23)c2ccccc2c1=O	i	i	nt	i	i	nt	nt
CCCC1CCC(c2ccc(C(N)=O)cc2)CC1 (configuration not stated)	i	i	i	i	i	i	nt
CC(C)(C)C1CCc2onc(C(=O)Nc3ccc(F)cc3F)c2C1 (configuration not stated)	i	i	nt	i	41.3	i	i
Cn1cc(C(C[N+](=O)[O-])c2ccccc2)c2ccccc21 (configuration not stated)	i	i	i	i	40.4	i	48.9
CCOC(=O)c1cnc2ccc(OCC)cc2c1NCc1ccccc1OC	i	i	i	i	43	i	34
Cc1nn(Cc2ccc(Cl)cc2Cl)c(C)c1NC(=O)C1C2CCC(O2)C1C(=O)O (configuration not stated)	i	i	i	i	41	i	i
COC(=O)c1ccccc1NC(=O)C1CCCN(S(=O)(=O)c2ccccc2)C1 (configuration not stated)	i	i	i	i	40.2	i	i
Clc1ccccc1-c1nnc2sc(-c3ccc(Br)o3)nn12	i	i	i	i	40	i	30
O=C(NNC(=S)NC(=O)c1ccccc1[N+](=O)[O-])c1ccccc1O	i	i	i	i	i	i	nt
COc1ccc(CN(CC2CCCO2)C(=O)c2cc3sccc3n2C)c(OC)c1 (configuration not stated)	i	i	i	i	45	i	i
FC(F)(F)c1cccc(N2CCN(c3nnnn3-c3ccccc3)CC2)c1	i	i	i	i	43	i	i
COc1ccc(C(=O)Nc2ccccc2N2CCOCC2)cc1Br	i	i	i	i	40.3	i	i
CCN(CC)CCOc1c(Br)ccc2c1sc1nc3n(c(=O)c12)CCC3	i	i	i	i	i	i	nt
CCCCCC[N+](C)(C)CCSSCC[N+](C)(C)CCCCCC	i	i	i	i	i	i	nt
COc1ccc(C2Nc3ccccc3C(=O)N2NS(=O)(=O)c2ccccc2)cc1 (configuration not stated)	i	i	i	i	i	i	nt
Cc1ccc2sc(NC(=O)C3CC3)nc2c1C	i	i	i	i	46.0	i	i
CC(C)CC(c1nnnn1C1CCCC1)N1CCC(C(N)=O)CC1 (configuration not stated)	i	i	i	i	i	i	nt
COc1ccccc1C(=O)Nc1ccc(S(=O)(=O)N2CCCCC2)cc1	i	i	i	i	48.0	i	39.8
CCOC(=O)c1ccc(NC(=O)CCc2nc(-c3ccccc3Cl)no2)cc1	i	i	i	i	40.7	i	29.3
Cc1ccc(-n2c(SCC(=O)OC(C)C)nnc2-c2ccccn2)cc1	i	i	i	i	41.8	i	34.9
